Menin-MLL FL inh: qHTS Assay for Inhibitors Targeting the Menin-MLL Interaction in MLL Related Leukemias: Competition With Fluorescein Labeled MLL-derived Peptide | 290,000 tested, under 10 active | FP activity change, % at 61.4 µM | Fluorescence polarization, fluorescein-MLL peptide displacement from menin; active means well fitted curve in the direction sought with a large enough effect in the polarisation, not every such curve was filed as active; inconclusive means small, poorly fitted or top-dose-only effect, or effect the other way, or a change in a side signal; inactive means no such curve, though single readings can be large or run the other way; the % refers to the polarisation
Menin MLL FP TR: qHTS Assay for Inhibitors Targeting the Menin-MLL Interaction in MLL Related Leukemias: Competition With Texas Red Labeled MLL-derived Mutant Peptide; 0.23% of 270,000 active; Menin + Texas Red MLL mutant peptide, fluorescence polarization; Potency, µM (series often up to 61.6 µM), actives largely listed as inhibitors; active means well fitted inhibition curve with a large enough effect in the polarisation, with a control signal flat, not every such curve was filed as active; inconclusive means small, poorly fitted or top-dose-only effect, or effect the other way, or a change in a side signal; inactive means no such curve, though single readings can be large or run the other way; the % refers to the polarisation
ClpP mod: qHTS Assay for Activators of ClpP. Potency, µM (top dose mostly 57.5 µM). purified B. subtilis ClpP, FRET peptide cleavage, 20 min. 1.9% of 340,000 active. ATP-dependent Clp protease proteolytic subunit (Bacillus subtilis (strain 168)), P80244. AID 651965, 2013; active means well fitted falling curve with a large enough effect; inconclusive means small, poorly fitted or top-dose-only effect; inactive means no such curve, though single readings can be large or run the other way; further: the source files actives as falling curves though it sought activators and does not explain the sign; nearly all actives have a fitted effect of over 65% in size
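ClpP 10 microg/mL final, pH 8 Tris/KCl buffer with BSA, glycerol, Tween-20; compound pinned in; FRET-FV substrate; RT 20 min; Ex320/Em430; ΔFRET vs ADEP 5.8 microM, DMSO, no enzyme.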
CXXC DNA block: qHTS Fluorescence Polarization Assay for Inhibitors of MLL CXXC domain - DNA interaction | MLL-CXXC / FITC-HOXA9 DNA fluorescence polarization | Potency, µM (highest dose often 115 µM), usual class: inhibitors | 0.037% of 290,000 active; active means well fitted inhibition curve with a large enough effect in the polarisation, with a control signal flat, not every such curve was filed as active; inconclusive means small, poorly fitted or top-dose-only effect, or effect the other way, or a change in a side signal; inactive means no such curve, though single readings can be large or run the other way; the % refers to the polarisation
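Steps: dispense CXXC domain solution (7 uM) → pin compounds or unlabeled HOX-A9 DNA control → 5 min ambient → add FLSN-HOX-A9 solution (50 nM) → spin → 30 min ambient → fluorescence polarization. Tris pH 7.5/NaCl/DTT/BSA buffer.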
p53 reactivator: qHTS assay for re-activators of p53 using a Luc reporter; H1299 p53-A138V BP100-luciferase reporter, luminescence, 24 h; Potency, µM (highest dose often 92.2 µM), hits mostly activators; 0.063% of 320,000 active; active means well fitted activation curve with a large enough effect; inconclusive means small, poorly fitted or top-dose-only effect; inactive means no such curve, though single readings can be large or run the other way; further: nearly all actives have a fitted effect of over 45% in size
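p53-null H1299 cells stably carrying temperature-sensitive p53-A138V and a BP100-luciferase reporter were pinned with compounds (4-point, 1:5 series) and held 24 hrs at 37 deg C. Luminescence was read 10 min after detection reagent.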
Each line names hits and unclear results; the compound was inactive in the other large screens. This excerpt belongs to a sample that is enriched for hits.

Cc1cnc2c(C)cccc2c1C	none (no result: Menin-MLL FL inh, Menin MLL FP TR, CXXC DNA block, p53 reactivator)
N#CC1(NC(=O)COc2ccc3ccc(=O)oc3c2)CCCCC1	ClpP mod 35.5µM (no result: Menin-MLL FL inh, Menin MLL FP TR, CXXC DNA block)
CN(C)c1ccc(/C=N/NC(=O)CCCO)cc1	none (no result: ClpP mod)
CCC(=O)NC(=S)Nc1ccccc1C(F)(F)F	ClpP mod 31.6µM (no result: Menin-MLL FL inh, Menin MLL FP TR, CXXC DNA block, p53 reactivator)
CN(C)c1ccc(/C=C/c2c(Br)cnc3ccccc23)cc1	none (no result: Menin-MLL FL inh, Menin MLL FP TR, CXXC DNA block, p53 reactivator)
CCNc1nc2c(c(=O)n(C)c(=O)n2C)n1Cc1ccc(Cl)cc1	none
CCN(CC)CCN1C(=O)c2ccccc2NC1c1ccc(Br)cc1 (stereo not given)	none (no result: ClpP mod)
CCN(CC)CCN1C(=O)c2ccccc2NC1c1ccc(C)cc1 (stereo not given)	ClpP mod 31.6µM (no result: Menin MLL FP TR)
Cc1ccccc1NC(=O)NCC1CCCO1 (stereo not given)	ClpP mod 28µM (no result: p53 reactivator)
COc1ccc([C@H]2CC(=O)C=C(c3cccc(Cl)c3)C2)cc1	none (no result: Menin-MLL FL inh, Menin MLL FP TR, CXXC DNA block)
O=C(O)c1cc(NC(=O)c2cccc(N3C(=O)c4ccccc4C3=O)c2)cc(C(=O)O)c1	none
COC(=O)c1ccccc1NC(=O)NCC1CCCO1 (stereo not given)	ClpP mod 25µM
CCCCc1nc2c(c3c1C[C@H](C)OC3)CN(S(=O)(=O)CCCC)CC2	Menin MLL FP TR inconclusive (no result: ClpP mod, CXXC DNA block, p53 reactivator)
CCOC(=O)c1cc(C#N)c(SC)nc1C	none (no result: Menin MLL FP TR)
COc1ccc(-c2nc3cccc(C)n3c2NCc2ccco2)cc1OC	Menin MLL FP TR inconclusive, ClpP mod 14.1µM
CCOC(=O)c1nnn(-c2nonc2-n2cccc2)c1C	none
COc1ccc(O)c(C(=O)c2cnn(C(=O)c3cccc(N(C)C)c3)c2)c1	ClpP mod 22.4µM (no result: Menin-MLL FL inh, Menin MLL FP TR, CXXC DNA block)
O=C(O)c1ccc(NC(=O)c2cccc(N3C(=O)C4C5CCC(C5)C4C3=O)c2)cc1 (stereo not given)	ClpP mod 25.1µM
O=C(COc1ccc2ccc(=O)oc2c1)NC1CCCCC1	ClpP mod 10µM (no result: Menin-MLL FL inh, Menin MLL FP TR, CXXC DNA block)
CCN(CC)C(=O)Cn1c(=O)n(Cc2ccc(C(=O)NCc3ccccc3Cl)cc2)c(=O)c2ccccc21	none (no result: Menin-MLL FL inh, Menin MLL FP TR, CXXC DNA block, p53 reactivator)
CCSc1nc2c(c(=O)[nH]c(=O)n2C)n1CC(O)COc1ccc(Cl)cc1 (stereo not given)	none (no result: Menin-MLL FL inh, Menin MLL FP TR, CXXC DNA block, p53 reactivator)
CCOC(=O)C(C(=O)Nc1ccccn1)C1CCCCC1 (stereo not given)	ClpP mod 28.2µM
COc1ccc2c(c1)C1=NN(/C(C)=C/C(C)=O)C(c3ccc(F)cc3)C1CC2 (stereo not given)	ClpP mod 20µM, p53 reactivator inconclusive
Cn1c(=O)c2c(-c3ccccc3)n3c(c2n(C)c1=O)C(c1ccc([N+](=O)[O-])cc1)Nc1ccccc1-3 (stereo not given)	none (no result: Menin-MLL FL inh, Menin MLL FP TR, CXXC DNA block, p53 reactivator)
COC(=O)c1ccccc1NC(=O)Cc1nc(-c2ccc(OC)cc2)no1	ClpP mod 28.2µM (no result: Menin-MLL FL inh, Menin MLL FP TR, CXXC DNA block, p53 reactivator)
Cc1nn(-c2ccccc2)c(C)c1/C=N/NC(=O)c1cccs1	ClpP mod 25.1µM, p53 reactivator inconclusive
CCCCn1c(=O)nc2n(-c3ccccc3C)c3ccccc3cc-2c1=O	ClpP mod 18µM
CN(C)c1ccc(/C=N/NC(=S)NCc2ccco2)cc1	ClpP mod 25µM
CCOC(=O)CCSc1nc(C)c2cc(C)c(C)cc2n1	p53 reactivator inconclusive
Cc1ccccc1-n1ccnc1SCC(=O)O	none
O=C(c1cccn2c(=O)c3cc(Cl)ccc3nc12)N1CCOCC1	ClpP mod 17.8µM
CCc1ccc(N(CC(=O)NC2CCCCC2)C(=O)CCC(=O)Nc2ccccn2)cc1	ClpP mod 15.8µM
Cc1ccc(S(=O)(=O)c2cn(C)c3cc(N4CCCCCC4)c(F)cc3c2=O)cc1	none (no result: Menin-MLL FL inh, Menin MLL FP TR, CXXC DNA block, p53 reactivator)
O=C(c1ccc2nc3ccccc3c(=O)n2c1)N1CCN(Cc2ccc3c(c2)OCO3)CC1	Menin MLL FP TR inconclusive, ClpP mod 20µM
CC(C)C(NC(=O)c1ccccc1)C(=O)OCc1cc([N+](=O)[O-])cc2c1OCOC2 (stereo not given)	none
O=C(c1cccn2c(=O)c3cc(Cl)ccc3nc12)N1CCN(Cc2ccc3c(c2)OCO3)CC1	none
CCOC(=O)c1cc(C#N)c(N)nc1C	ClpP mod 22.4µM
O=c1[nH]c2cc3c(cc2cc1C(c1nnnn1CC1CCCO1)N1CCCCCC1)OCO3 (stereo not given)	none (no result: ClpP mod)
O=c1c2ccccc2[nH]c(=S)n1CCc1ccccc1	ClpP mod 7.1µM
CN(C)c1ccc(/C=C/c2cc3ccccc3cn2)cc1	none (no result: Menin-MLL FL inh, Menin MLL FP TR, CXXC DNA block, p53 reactivator)
COc1ccc(NC(=O)C2CCCN(c3nnc(C)c4c(C)n(-c5ccccc5)nc34)C2)cc1Cl (stereo not given)	none (no result: Menin-MLL FL inh, Menin MLL FP TR, CXXC DNA block, p53 reactivator)
C/C=C(\C)NNC(=O)Cc1ccc(OC)cc1	none (no result: Menin-MLL FL inh, Menin MLL FP TR, CXXC DNA block, p53 reactivator)
CCOCCCNC(=O)C(c1ccccc1)N(Cc1cccs1)C(=O)c1ccc(NC(C)=O)cc1 (stereo not given)	none (no result: Menin-MLL FL inh, Menin MLL FP TR, CXXC DNA block, p53 reactivator)
CCCCCC(=O)N/N=C/c1ccc(N(C)C)cc1	ClpP mod 28µM, p53 reactivator inconclusive
COc1ccc(N2C(=O)c3ccccc3NC2c2ccc(OC)c(COc3ccccc3F)c2)cc1 (stereo not given)	none (no result: Menin-MLL FL inh, Menin MLL FP TR, CXXC DNA block, p53 reactivator)
